Shown are actives, neighbours in structure and some others; about 7.5% of the full set was active somewhere.
ELG1 genotox: inducers of genotoxicity in HEK293T ELG1-luciferase cells. HEK293T ELG1-luciferase reporter, luminescence, 16 h. Potency, µM (titrated, usually from 46 µM), for the others: at the highest dose activity change, positive = activation, actives largely listed as activators. 330,000 compounds, 1.3% hits; note: % of control where 0% means no effect; nearly all actives have a fitted effect of over 60% in size
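Genotoxic stress is detected as increased luminescence from luciferase-tagged ELG1 in HEK293T cells, measured with ONE-Glo after a 16 hr treatment at 37 °C.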
FLuc counter: firefly luciferase modulation, counter-screen for miR-21 project. P08659. purified FLuc, Km substrates, luminescence inhibition. 360,000 compounds, 6.9% hits. AID 588342. Potency, µM (series often up to 57.5 µM), without a hit: at the top dose activity change, negative = inhibition, actives largely listed as inhibitors;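 note: plate controls were vehicle for no effect and reference inhibitor for full effect; nearly all actives have a fitted effect of over 55% in size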
Target sequence (P08659 whole entry, looked up): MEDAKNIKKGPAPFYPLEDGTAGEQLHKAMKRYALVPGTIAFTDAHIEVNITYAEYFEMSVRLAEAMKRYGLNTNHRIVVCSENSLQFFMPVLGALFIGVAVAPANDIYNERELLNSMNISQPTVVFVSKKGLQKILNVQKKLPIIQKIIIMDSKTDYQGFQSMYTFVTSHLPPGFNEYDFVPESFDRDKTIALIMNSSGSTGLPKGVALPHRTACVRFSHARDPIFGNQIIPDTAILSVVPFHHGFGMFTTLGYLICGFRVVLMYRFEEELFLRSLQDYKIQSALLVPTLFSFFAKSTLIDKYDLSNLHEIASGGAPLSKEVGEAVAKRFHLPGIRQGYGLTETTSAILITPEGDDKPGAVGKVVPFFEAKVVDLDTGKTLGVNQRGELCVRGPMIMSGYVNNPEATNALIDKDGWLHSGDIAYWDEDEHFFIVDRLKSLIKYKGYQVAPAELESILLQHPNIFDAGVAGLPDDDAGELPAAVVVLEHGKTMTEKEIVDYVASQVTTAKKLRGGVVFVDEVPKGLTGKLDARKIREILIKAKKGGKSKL
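Purified P. pyralis luciferase (10nM final) with 10uM D-luciferin and 10uM ATP (Km levels) in 50mM Tris acetate pH 7.5, 10mM Mg acetate, 0.01% Tween-20, 0.05% BSA; qHTS 6-point titration, ~60 µM downward; luminescence read.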
NPC1 prom act: activators of NPC1 promoter; Huh7 NPC1 promoter luciferase reporter, 24 h; Potency, µM (top dose mostly 9.22 µM), without a hit: at the top dose activation, hits mostly activators; 320,000 compounds, 2.4% hits; note: % of control where 0% means no effect; nearly all actives have a fitted effect of over 60% in size
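Stably transfected Huh7 (NPC1 promoter→luciferase), 1500 cells/well in Opti-MEM + 10% FBS, 2 h settle, then compound 24 h at 37 °C. Luminescence after 10 min with Amplite reagent.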
SMN2 splice enh: increases expression of the SMN2 splice variant. HEK293 SMN2-luciferase splicing reporter, luminescence, 30-36 h. Potency, µM (highest dose often 46.1 µM), without a hit: at the highest dose activity change, positive = activation, actives largely listed as activators. 210,000 compounds, 2.8% hits. AID 1458; note: % of control where 0% means no effect; nearly all actives have a fitted effect of over 55% in size
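qHTS luciferase splicing reporter: luminescence rises when SMN2 exon 7 is included in transfected HEK293 cells. Compound exposure lasted 30-36 h at 37C, with 4.5 mM final sodium butyrate as control, followed by a ONE-Glo read.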
Rab9 promoter act: Rab9 promoter activation | Huh7 Rab9 promoter-luciferase reporter, luminescence, 24 h | Potency, µM (series often up to 9.22 µM), without a hit: top-dose activation, negative = inhibition, actives largely listed as activators | 320,000 compounds, 2.8% hits; note: % of control where 0% means no effect; nearly all actives have a fitted effect of over 60% in size
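Huh7 cells stably carrying a Rab9 promoter-luciferase reporter, 1500 cells per well in OP-MEM I with 10% FBS, treated with compound 24 hours at 37C. Luciferase activity read by luminescence after 10 minutes with Amplite reagent.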
KinaseGlo FLuc: blocks Kinase-Glo luciferase, a counter-screen artifact. Potency, µM (doses to about 38.3 µM), for inactives: at the top dose activity change, negative = inhibition, usual class: inhibitors. Q27757. 200,000 compounds, 0.28% hits. AID 1379. Kinase-Glo luciferase, ATP luminescence, 8 min; note: % is set by controls: 0 for no effect and ±100 for the full control effect; nearly all actives have a fitted effect of over 60% in size
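Substrate mix (final 50 mM imidazole pH 7.2, 50 mM KCl, 7 mM MgCl2, 10 uM ATP, 0.01% Tween 20, 0.05% BSA) plus pin-tool compound, then Kinase-Glo detection mix; 8 min ambient, luminescence read.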
Starred values were filed as active, the others as inactive; u = inconclusive; x = not tested or not shown. Calls come from the whole dose curve; as a rule, active = well fitted curve in the direction sought with a large enough effect; inconclusive = small, poorly fitted or top-dose-only effect, or another doubt; inactive = no such curve, though single readings can be large; an effect the other way counts as inactive or inconclusive. Potency is the fitted concentration of half-maximal effect.

SMILES	ELG1 genotox	FLuc counter	NPC1 prom act	SMN2 splice enh	Rab9 promoter act	KinaseGlo FLuc
O=C(OCC(=O)C12CC3CC(CC(C3)C1)C2)c1ccc(O)cc1	8%	x	x	x	x	x
COc1ccc(-n2nc(C(=O)NCC(=O)N3CCN(c4ccccn4)CC3)c3ccccc3c2=O)cc1OC	-4%	4.8µM*	-4%	-1%	18%	0%
CC(C)C(=O)Nc1ccc(NC(=O)c2cccnc2)cn1	5%	0%	-6%	2%	0%	-1%
CC(=O)Nc1c(C)nn(-c2ccccc2)c1N1CCC(C(=O)Nc2ccccc2F)CC1	x	-9%	x	x	x	x
COc1cccc(C(=O)Nc2ccncc2)c1	-5%	-8%	-2%	x	3%	-7%
C[C@H](NC(N)=O)C(=O)Nc1ccc(OCc2ccccc2)cc1	14%	u	u	16µM*	3.5µM*	0%
Cc1cc(C(=O)CSc2nncs2)c(C)n1-c1c(C)n(C)n(-c2ccccc2)c1=O	8%	2%	-4%	-8%	2%	-5%
CCOc1cccc2cc(-c3nc4sc(C(=O)Nc5ccc(C)cc5)c(C)c4c(=O)[nH]3)c(=O)oc12	x	-2%	x	x	x	x
CC(C)Cn1c(-c2cccs2)nc2nc3ccccc3nc21	-8%	u	-1%	-1%	2%	-3%
O=C(CN1C(=O)C2(SCC(=O)N2c2ccc(F)cc2)c2ccccc21)NC1CCCCC1 (configuration not stated)	x	1%	x	x	x	x
CCN(CC)C(=O)c1sc2c(c1C)c(=O)n(Cc1ccccc1)c(=O)n2Cc1ccccc1C	x	-11%	x	x	x	x
Cn1c(/C=C/c2ccccc2)nc2ccccc2c1=O	5%	u	u	x	u	x
CCOC(=O)Cn1cc(/C=N/N2C(=O)C3C4C=CC(C4)C3C2=O)c2ccccc21 (configuration not stated)	8%	15µM*	5%	3%	-1%	1%
Cc1ccc(C(=O)Nc2nc(C)c(C(=O)Nc3ccc4c(c3)CCC4)s2)cc1	18µM*	15µM*	-13%	5.6µM*	-4%	-15%
Cc1ccccc1CNC(=O)c1ccc2nc(C(C)C)oc2c1	x	4%	x	x	x	x
COc1cccc(/C=C2/C(=O)NN(c3ccc(F)cc3)C2=O)c1	6%	21µM*	0%	x	4%	x
O=c1c(Br)c(N2CCCC2)cnn1-c1ccccc1	u	21µM*	4µM*	11µM*	2µM*	-1%
CCn1cc(Br)c(C(=O)Nc2ccc(F)c(Cl)c2)n1	u	17µM*	2.2µM*	11%	2.8µM*	0%
COC(=O)CNC(=O)C1(C)C=CCN1C(=O)c1ccccc1 (configuration not stated)	u	15µM*	15%	11µM*	u	-1%
COc1ccc(-c2cc3ccccc3s2)cc1[C@H]1[C@H]2C=CC[C@@H](C)[C@@H]2C(=O)N1Cc1ccccc1	u	1.3µM*	3.2µM*	x	2.8µM*	x
COc1ccc(C(=O)N2CCN(c3ncnc4c(-c5ccccc5)nsc34)CC2)cc1	-3%	-1%	-4%	-87%	-6%	5%
COc1ccc(/C=C2\CCOC2=O)cc1	1%	-18%	10%	-15%	13%	-3%
COc1ccc(C2=NCC(CSc3nnc(-c4ccc5c(c4)OCO5)o3)S2)cc1 (configuration not stated)	-1%	9.5µM*	0%	-22%	u	0%
CCCCc1ccc(NC(=O)c2cnccn2)cc1	u	2.4µM*	0.5µM*	3.2µM*	0.79µM*	-21%
Cc1ccnc(NC(=O)c2c(O)c3ccccc3n(C)c2=O)c1	u	3µM*	3.5µM*	13µM*	4µM*	-3%
SMILES	ELG1 genotox	FLuc counter	NPC1 prom act	SMN2 splice enh	Rab9 promoter act	KinaseGlo FLuc
Cc1cc(C)c2c(N)c3cccc(C)c3nc2n1	-10%	-13%	-24%	18µM*	-36%	11%
CC(C)(C)C(=O)Nc1nnc(CCc2ccccc2)s1	u	12µM*	4µM*	x	5.6µM*	x
Cc1cc(C)c2c(N)c(C(=O)N/N=C/c3cccs3)sc2n1	u	u	1.8µM*	x	1.6µM*	x
CC(C)c1ccc(S(=O)(=O)/N=C2\C=C(NS(=O)(=O)c3ccccc3)C(=O)c3ccccc32)cc1	-10%	19µM*	8%	x	12%	x
CCOc1ccc(CNC(=O)C2CCCN(c3nn4cc(-c5ccc(F)cc5)nc4s3)C2)cc1 (configuration not stated)	x	-17%	x	x	x	x
COC(=O)c1c(-c2cccnc2)csc1NC(=O)c1ccc2c(c1)OCO2	2.9µM*	1.3µM*	2.5µM*	x	1.6µM*	x
COc1ccc(/C=N/Nc2nncc3ccccc23)cc1	0.26µM*	0.17µM*	0.28µM*	0.71µM*	0.2µM*	11µM*
Cc1ccc(-c2cc(C(=O)NCc3ccco3)c3ccccc3n2)o1	-9%	12µM*	-6%	-7%	14%	-9%
O=C(N/N=C/c1ccc([N+](=O)[O-])o1)c1cc(-c2ccncc2)nc2ccccc12	-6%	u	-18%	-22%	-17%	-11%
CCOC(=O)c1cnn(-c2ccccn2)c1N	u	21µM*	4µM*	x	4µM*	-12%
COc1ccc(Cc2nnc(N/N=C/c3ccc(O)cc3)[nH]c2=O)cc1OC	16%	-3%	-34%	-86%	-32%	3%
O=c1[nH]c(N/N=C\c2ccc(F)cc2)nc2ccccc12	u	4.8µM*	u	10µM*	1.3µM*	-5%
O=C(N[C@@H](Cc1c[nH]c2ccccc12)C(=O)O)c1ccccc1Cl	1%	-18%	-1%	x	-7%	x
CCN(CC)C(=O)COc1ccc2oc(-c3ccco3)cc(=O)c2c1	10%	15µM*	14%	x	27%	1%
N#CC(C#N)=C(N)Nc1cccc(Cl)c1	1%	6%	0%	x	-2%	x
COc1ccc(N/C=C2\CCc3ccccc3C2=O)cc1	u	0.054µM*	0.25µM*	x	0.1µM*	11µM*
COc1ccc2c(c1OC)C(=O)N1c3ccccc3COC21 (configuration not stated)	u	3.4µM*	3.5µM*	14µM*	1.8µM*	-10%
CC(C)CCNC(=O)Nc1cc(C(=O)NCc2cccc(F)c2)ccc1N1CCCC1	x	-1%	x	x	x	x
CC(C)C1COC(c2cccc3ccccc23)=N1 (configuration not stated)	21µM*	2.1µM*	3.2µM*	22µM*	0.79µM*	-22%
CCOc1ccc2c(c1)C(=O)c1cc(OCC(=O)O)ccc1-2	-8%	3.4µM*	14%	x	2%	x
Brc1cccc(-c2nn(-c3ccccc3)c3c2cnc2cc4c(cc23)OCO4)c1	x	1%	x	-10%	x	x
CCC(=O)N1c2ccccc2CC1C(=O)NCc1cccc(OC)c1OC (configuration not stated)	x	-2%	x	x	x	x
CC(C)(C)c1ccc(/C=N/NC(=O)C2CCCC2)cc1	u	19µM*	u	x	u	x

Screening data (PubChem)
